Measured values reported in PMC5540273 (PLoS ONE, 2017).

System: AURKA
Settings: concentration: 1 μM, replicates: in singlicate; n = 1
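Note: KINOMEscan kinase panel screen.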

Structure (SMILES)	%Inh [%]
O=C(Nc1ccc2c(c1)OCO2)NC1CCN(c2ccnc(NCc3ccc(F)cc3)n2)CC1 [GSK1379859]	11
O=C(Nc1n[nH]c2cc(-c3ccccc3F)ccc12)C1CC1 [SB-733371]	16
Cc1ccccc1COc1cc(-n2cnc3cc(Cl)ccc32)sc1C(N)=O [GW813349]	26
Cc1nnc(-c2ccc(C)c(-c3ccc(C(=O)O)cc3)c2)o1 [GW608005]	0
COc1ccc(-c2cc3c(C)nc(N)nc3n([C@H]3CC[C@H](O)CC3)c2=O)cn1	0
CCC(=O)c1c(-c2ccccc2)c2cc(Cl)ccc2c(=O)n1Cc1cc(S(C)(=O)=O)n(CC(F)F)n1	0
CC(C)(C)c1ccc(C(=O)Nc2cn3cc(-c4ccccc4)ccc3n2)cc1	48
Cc1c(Cn2c(C)nn3c(=O)cc(N4CCO[C@H](C)C4)nc23)cccc1C(F)(F)F [GSK2373690]	0
COc1cccc(C2=C(Nc3cccc(C(=O)O)c3)C(=O)NC2=O)c1 [SB-390770]	21
COc1cc2ncn(-c3cc(OCc4ccncc4)c(C(N)=O)s3)c2cc1OC [GSK336313]	17
COc1ccc(-c2coc3ccc(-c4nnc(SCc5cccc(C#N)c5)o4)cc23)cc1	22
Nc1nc(-c2ccccc2F)c(-c2ccnc3ccccc23)s1 [GW560459]	0
COC(=O)c1c(-c2ccccc2)c2cc(Br)ccc2c(=O)n1Cc1ccc(NC(=O)CCC(=O)O)cc1	0
COC(=O)c1c(-c2ccccc2)c2cc(Br)ccc2c(=O)n1Cc1ccc(S(C)(=O)=O)cc1	35
CCc1nc(-c2cccc(C)c2)c(-c2ccncc2)s1	0
COc1cc(Nc2ccnc3ccc(C(F)(F)F)cc23)cc(OC)c1OC [GW577382]	49
COC(=O)c1c(-c2ccccc2)c2cc(C)ccc2c(=O)n1Cc1ccccc1	0
CN1C(=O)C(Nc2ccccc2)=C(c2ccccc2)C1=O [SB-300079]	0

Structure (SMILES)	%Inh [%]
CCC(=O)c1c(-c2ccccc2)c2cc(Cl)ccc2c(=O)n1Cc1cc(C(=O)NC2CC2)n(C)n1	22
Nc1ncnc2c1ncn2-c1ccc(Cl)cc1 [AH2635]	0
Cc1cccc(-c2cc(-c3c[nH]nc3-c3ccccn3)ccn2)c1 [GW679395]	8
CN1C(=O)C(Nc2cc(Cl)c(O)c(Cl)c2)=C(c2ccc(Cl)cc2)C1=O [SB-404321]	0
COc1cc2nccc(Nc3cccc(Oc4ccccc4)c3)c2cc1OC.Cl [GW284543]	5
CCCC(=O)Nc1n[nH]c2ncc(-c3cccc4ccccc34)cc12 [SB-642057]	6
COc1cccc(C2=C(N(C)c3ccccc3)C(=O)NC2=O)c1 [SB-334865]	11
COc1ccc(-c2cc3c(C)nc(N)nc3n([C@H]3CC[C@H](OCCO)CC3)c2=O)cn1	0
Nc1ncnc2c1ncn2-c1cccc(F)c1 [SKF-97560]	0
CN(C)c1cc(-c2ccc3c(N)n[nH]c3c2)nc(N)n1 [GSK2219329]	0
COc1ccc(-n2cnc3c(N)ncnc32)cc1 [SKF-97236]	0
Cn1c(=O)c(F)c(Nc2ccc(I)cc2F)c2c(=O)n(OC[C@H](O)CO)cnc21	0
COc1cc(Nc2nccc(N3CCC(NC(=O)C(C)c4ccc(Cl)cc4)C3)n2)cc(OC)c1OC (stereo not drawn) [GSK1379757]	52
COc1cc2ncn(-c3cc(OCCCc4ccccc4)c(C(N)=O)s3)c2cc1OC [GSK205189]	0
Cc1cccc(-c2nc(Nc3ccc4c(cnn4C)c3)c3ccccc3n2)n1 [GW876731]	24
Nc1nc(N)c2nc(-c3ccccc3)[nH]c2n1 [SKF-12778]	3
Cl.c1ccc(Cn2cnc3cc(Nc4ncnc5ccccc45)ccc32)cc1 [GW272142]	0
Nc1nccc2scc(-c3ccc4c(c3)CCN4C(=O)Cc3ccccc3)c12 [GSK2576924]	9
